# How the values were obtained:
# Experiment in all cases: DAPPL (digital affinity profiling via proximity ligation, sequencing); 10 mM Tris-HCl pH 7.5, 50 mM NaCl, 1 mM DTT, 4% glycerol, room temperature, 30 min; GST-TFs on glutathione beads, 16-mer random dsDNA library, 0.1% formaldehyde crosslink after washing; high values mean tight binding
# FEV = biological target: T1, FEV (Homo sapiens, UniProt Q99581 1-238); conditions: protein: recombinant; tags: N-terminal GST; dsDNA, one strand shown
# T1 sequence: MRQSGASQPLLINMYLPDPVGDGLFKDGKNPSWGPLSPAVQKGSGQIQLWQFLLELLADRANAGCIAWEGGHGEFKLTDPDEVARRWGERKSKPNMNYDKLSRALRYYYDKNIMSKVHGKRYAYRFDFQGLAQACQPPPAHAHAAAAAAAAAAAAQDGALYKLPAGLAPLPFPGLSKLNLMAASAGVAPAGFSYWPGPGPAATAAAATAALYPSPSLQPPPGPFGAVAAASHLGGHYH
# How it was run: (§1)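 Binding signal is each hexamer's read frequency for a factor divided by its frequency in the tag-only sample. The factors were GST-fused human transcription factors from yeast, captured on glutathione beads, DNA-barcoded and pooled with that sample. Pools were incubated with 200 nmole of a random double-stranded 16-mer DNA library in Tris/NaCl/DTT/glycerol buffer at room temperature for 30 min, then washed, crosslinked with 0.1% formaldehyde, proximity-ligated with BsaI/T4 ligase (1 h, 37 °C), PCR-amplified and sequenced on an Illumina NextSeq500.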
# ETV5 = ETV5 (Homo sapiens, UniProt P41161 1-510); conditions: protein: recombinant; tags: N-terminal GST; dsDNA, one strand shown
# How it was run: as §1
# HSF1 = HSF1 (Homo sapiens, UniProt Q00613 1-529); conditions: protein: recombinant; tags: N-terminal GST; chain copies: 3; dsDNA, one strand shown
# How it was run: as §1
# SPIC = biological target: T2, SPIC (Homo sapiens, UniProt Q8N5J4 1-248); conditions: protein: recombinant; tags: N-terminal GST; dsDNA, one strand shown
# T2 sequence: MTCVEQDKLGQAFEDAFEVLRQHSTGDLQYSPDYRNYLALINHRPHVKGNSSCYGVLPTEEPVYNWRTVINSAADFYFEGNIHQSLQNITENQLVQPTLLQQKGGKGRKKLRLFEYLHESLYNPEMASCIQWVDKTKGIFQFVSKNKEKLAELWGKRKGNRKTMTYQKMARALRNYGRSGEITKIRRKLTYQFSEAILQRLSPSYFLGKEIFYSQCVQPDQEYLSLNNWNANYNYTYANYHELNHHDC
# How it was run: as §1
# ELF4 = ELF4 (Homo sapiens, UniProt Q99607 1-663); conditions: protein: recombinant; tags: N-terminal GST; dsDNA, one strand shown
# How it was run: as §1
# ELK4 = biological target: T3, ELK4 (Homo sapiens, UniProt P28324-2 1-405); conditions: protein: recombinant; tags: N-terminal GST; dsDNA, one strand shown
# T3 sequence: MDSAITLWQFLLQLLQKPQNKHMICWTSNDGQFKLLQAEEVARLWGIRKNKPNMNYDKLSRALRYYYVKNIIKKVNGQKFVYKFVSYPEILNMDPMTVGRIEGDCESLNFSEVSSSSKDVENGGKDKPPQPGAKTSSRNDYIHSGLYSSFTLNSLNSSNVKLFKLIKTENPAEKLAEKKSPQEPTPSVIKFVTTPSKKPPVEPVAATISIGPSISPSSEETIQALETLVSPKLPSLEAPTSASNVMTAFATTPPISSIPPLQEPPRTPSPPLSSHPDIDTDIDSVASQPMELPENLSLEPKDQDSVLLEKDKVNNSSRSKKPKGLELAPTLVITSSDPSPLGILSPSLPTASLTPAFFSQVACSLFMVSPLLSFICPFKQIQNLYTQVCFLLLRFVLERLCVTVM
# How it was run: as §1
# ETV2 = biological target: T4, ETV2 (Homo sapiens, UniProt O00321 1-342); conditions: protein: recombinant; tags: N-terminal GST; dsDNA, one strand shown
# T4 sequence: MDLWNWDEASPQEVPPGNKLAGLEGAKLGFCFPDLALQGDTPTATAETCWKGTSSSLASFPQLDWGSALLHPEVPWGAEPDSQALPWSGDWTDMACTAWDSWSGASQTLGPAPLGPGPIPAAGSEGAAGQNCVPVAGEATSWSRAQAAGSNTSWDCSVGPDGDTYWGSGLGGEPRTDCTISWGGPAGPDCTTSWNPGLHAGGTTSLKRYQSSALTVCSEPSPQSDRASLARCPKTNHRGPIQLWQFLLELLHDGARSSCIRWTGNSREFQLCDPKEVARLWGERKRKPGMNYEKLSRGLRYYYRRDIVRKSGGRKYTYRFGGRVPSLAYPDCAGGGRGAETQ
# How it was run: as §1
# ELF3 = biological target: T5, ELF3 (Homo sapiens, UniProt P78545 1-371); conditions: protein: recombinant; tags: N-terminal GST; dsDNA, one strand shown
# T5 sequence: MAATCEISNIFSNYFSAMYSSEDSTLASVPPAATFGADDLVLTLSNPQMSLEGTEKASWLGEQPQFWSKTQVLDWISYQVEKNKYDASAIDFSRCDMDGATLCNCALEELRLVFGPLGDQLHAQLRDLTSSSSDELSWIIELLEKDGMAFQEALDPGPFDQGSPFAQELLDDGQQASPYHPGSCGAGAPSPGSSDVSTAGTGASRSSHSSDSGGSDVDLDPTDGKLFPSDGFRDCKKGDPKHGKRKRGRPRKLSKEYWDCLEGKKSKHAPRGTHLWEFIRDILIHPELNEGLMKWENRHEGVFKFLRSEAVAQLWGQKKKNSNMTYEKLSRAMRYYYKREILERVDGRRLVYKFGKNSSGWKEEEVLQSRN
# How it was run: as §1
# CRX = CRX (Homo sapiens, UniProt O43186 1-299); conditions: protein: recombinant; tags: N-terminal GST; dsDNA, one strand shown
# How it was run: as §1
# ETV1 = ETV1 (Homo sapiens, UniProt P50549 1-477); conditions: protein: recombinant; tags: N-terminal GST; dsDNA, one strand shown
# How it was run: as §1
# ERF = biological target: T6, ERF (Homo sapiens, UniProt P50548 1-548); conditions: protein: recombinant; tags: N-terminal GST; dsDNA, one strand shown
# T6 sequence: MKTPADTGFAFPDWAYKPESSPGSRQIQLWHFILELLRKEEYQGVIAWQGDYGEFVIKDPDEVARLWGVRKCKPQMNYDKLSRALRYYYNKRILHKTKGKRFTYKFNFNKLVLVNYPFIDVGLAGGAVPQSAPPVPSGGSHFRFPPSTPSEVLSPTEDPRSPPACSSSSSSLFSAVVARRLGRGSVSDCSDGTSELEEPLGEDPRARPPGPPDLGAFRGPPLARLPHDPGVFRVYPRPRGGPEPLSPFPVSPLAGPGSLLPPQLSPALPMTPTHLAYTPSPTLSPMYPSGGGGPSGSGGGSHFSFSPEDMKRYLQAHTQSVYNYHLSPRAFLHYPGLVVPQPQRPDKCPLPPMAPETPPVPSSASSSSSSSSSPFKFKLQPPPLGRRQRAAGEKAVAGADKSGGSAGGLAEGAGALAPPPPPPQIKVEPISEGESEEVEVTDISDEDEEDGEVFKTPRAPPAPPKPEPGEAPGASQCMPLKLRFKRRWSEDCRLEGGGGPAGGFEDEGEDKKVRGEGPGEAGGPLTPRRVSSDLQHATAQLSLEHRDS
# How it was run: as §1
# ETV3L = biological target: T7, ETV3L (Homo sapiens, UniProt Q6ZN32 1-361); conditions: protein: recombinant; tags: N-terminal GST; dsDNA, one strand shown
# T7 sequence: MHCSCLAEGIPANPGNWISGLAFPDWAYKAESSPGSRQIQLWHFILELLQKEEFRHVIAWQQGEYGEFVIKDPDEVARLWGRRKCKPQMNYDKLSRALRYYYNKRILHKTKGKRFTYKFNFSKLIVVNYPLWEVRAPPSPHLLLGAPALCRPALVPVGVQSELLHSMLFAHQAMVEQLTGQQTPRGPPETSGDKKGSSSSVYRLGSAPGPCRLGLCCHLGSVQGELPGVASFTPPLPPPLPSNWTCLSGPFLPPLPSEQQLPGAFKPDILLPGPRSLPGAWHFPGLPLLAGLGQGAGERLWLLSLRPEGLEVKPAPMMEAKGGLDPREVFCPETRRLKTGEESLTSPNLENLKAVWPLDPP
# How it was run: as §1
# ETS2 = biological target: T8, ETS2 (Homo sapiens, UniProt P15036 1-469); conditions: protein: recombinant; tags: N-terminal GST; dsDNA, one strand shown
# T8 sequence: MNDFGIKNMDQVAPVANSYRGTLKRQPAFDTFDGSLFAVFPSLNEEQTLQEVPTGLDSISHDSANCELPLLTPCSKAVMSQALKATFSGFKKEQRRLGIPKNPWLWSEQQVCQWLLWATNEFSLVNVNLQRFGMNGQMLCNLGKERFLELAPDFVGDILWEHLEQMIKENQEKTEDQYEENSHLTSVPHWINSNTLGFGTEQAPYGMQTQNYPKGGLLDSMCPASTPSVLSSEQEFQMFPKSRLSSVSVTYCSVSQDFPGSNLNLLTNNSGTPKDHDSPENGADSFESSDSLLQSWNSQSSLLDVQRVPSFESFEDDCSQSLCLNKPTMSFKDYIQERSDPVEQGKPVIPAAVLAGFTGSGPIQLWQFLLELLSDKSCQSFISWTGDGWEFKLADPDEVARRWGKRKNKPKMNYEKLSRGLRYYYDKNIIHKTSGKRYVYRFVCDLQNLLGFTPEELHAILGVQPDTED
# How it was run: as §1
# SPDEF = biological target: T9, SPDEF (Homo sapiens, UniProt O95238 1-335); conditions: protein: recombinant; tags: N-terminal GST; dsDNA, one strand shown
# T9 sequence: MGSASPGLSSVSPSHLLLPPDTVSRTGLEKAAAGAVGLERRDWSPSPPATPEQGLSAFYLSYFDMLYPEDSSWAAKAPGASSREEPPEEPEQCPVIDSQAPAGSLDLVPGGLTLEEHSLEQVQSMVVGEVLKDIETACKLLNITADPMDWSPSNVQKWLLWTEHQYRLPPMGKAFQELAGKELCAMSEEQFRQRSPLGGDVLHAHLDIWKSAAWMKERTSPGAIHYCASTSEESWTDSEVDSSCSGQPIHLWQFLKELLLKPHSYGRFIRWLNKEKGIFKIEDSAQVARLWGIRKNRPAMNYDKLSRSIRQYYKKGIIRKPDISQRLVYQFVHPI
# How it was run: as §1
# ETV7 = biological target: T10, ETV7 (Homo sapiens, UniProt Q9Y603 1-341); conditions: protein: recombinant; tags: N-terminal GST; dsDNA, one strand shown
# T10 sequence: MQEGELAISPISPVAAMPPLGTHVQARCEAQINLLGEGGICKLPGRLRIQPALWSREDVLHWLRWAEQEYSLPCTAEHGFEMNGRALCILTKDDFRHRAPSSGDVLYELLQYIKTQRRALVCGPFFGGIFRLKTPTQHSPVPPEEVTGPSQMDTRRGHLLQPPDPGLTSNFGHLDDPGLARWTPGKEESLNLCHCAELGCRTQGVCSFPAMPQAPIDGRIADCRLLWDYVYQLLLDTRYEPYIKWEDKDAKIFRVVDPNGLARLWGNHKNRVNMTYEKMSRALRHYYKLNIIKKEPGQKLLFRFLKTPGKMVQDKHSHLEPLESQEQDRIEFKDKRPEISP
# How it was run: as §1
# ELF5 = biological target: T11, ELF5 (Homo sapiens, UniProt Q9UKW6-2 1-255); conditions: protein: recombinant; tags: N-terminal GST; dsDNA, one strand shown
# T11 sequence: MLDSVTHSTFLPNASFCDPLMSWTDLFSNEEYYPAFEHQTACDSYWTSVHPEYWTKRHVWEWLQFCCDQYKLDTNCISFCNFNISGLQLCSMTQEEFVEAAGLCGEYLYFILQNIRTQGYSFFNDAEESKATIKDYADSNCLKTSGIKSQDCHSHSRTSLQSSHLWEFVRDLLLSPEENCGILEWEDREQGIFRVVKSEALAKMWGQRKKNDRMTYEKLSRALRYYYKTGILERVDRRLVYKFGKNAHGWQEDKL
# How it was run: as §1
# ETV3 = biological target: T12, ETV3 (Homo sapiens, UniProt P41162-2 1-143); conditions: protein: recombinant; tags: N-terminal GST; dsDNA, one strand shown
# T12 sequence: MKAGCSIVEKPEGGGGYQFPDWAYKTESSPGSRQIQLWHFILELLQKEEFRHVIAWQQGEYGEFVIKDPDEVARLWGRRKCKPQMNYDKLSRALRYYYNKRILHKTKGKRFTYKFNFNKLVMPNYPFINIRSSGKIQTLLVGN
# How it was run: as §1
# ETV6 = ETV6 (Homo sapiens, UniProt P41212 1-452); conditions: protein: recombinant; tags: N-terminal GST; dsDNA, one strand shown
# How it was run: as §1
# Sequence of HSF1 (Q00613 whole entry): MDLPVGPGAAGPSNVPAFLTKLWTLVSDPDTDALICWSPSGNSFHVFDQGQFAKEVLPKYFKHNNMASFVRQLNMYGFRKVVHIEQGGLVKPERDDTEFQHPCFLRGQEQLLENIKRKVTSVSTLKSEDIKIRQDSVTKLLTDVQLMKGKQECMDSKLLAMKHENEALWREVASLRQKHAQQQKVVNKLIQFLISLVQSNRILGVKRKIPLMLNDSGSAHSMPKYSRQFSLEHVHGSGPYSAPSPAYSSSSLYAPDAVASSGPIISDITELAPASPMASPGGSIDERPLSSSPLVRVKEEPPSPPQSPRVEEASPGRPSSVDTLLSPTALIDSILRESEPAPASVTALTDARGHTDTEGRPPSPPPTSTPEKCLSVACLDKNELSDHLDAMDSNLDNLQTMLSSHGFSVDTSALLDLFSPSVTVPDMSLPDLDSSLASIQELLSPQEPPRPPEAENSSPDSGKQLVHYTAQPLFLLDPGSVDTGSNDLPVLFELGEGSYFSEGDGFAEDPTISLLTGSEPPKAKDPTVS
# Sequence of ETV1 (P50549 whole entry): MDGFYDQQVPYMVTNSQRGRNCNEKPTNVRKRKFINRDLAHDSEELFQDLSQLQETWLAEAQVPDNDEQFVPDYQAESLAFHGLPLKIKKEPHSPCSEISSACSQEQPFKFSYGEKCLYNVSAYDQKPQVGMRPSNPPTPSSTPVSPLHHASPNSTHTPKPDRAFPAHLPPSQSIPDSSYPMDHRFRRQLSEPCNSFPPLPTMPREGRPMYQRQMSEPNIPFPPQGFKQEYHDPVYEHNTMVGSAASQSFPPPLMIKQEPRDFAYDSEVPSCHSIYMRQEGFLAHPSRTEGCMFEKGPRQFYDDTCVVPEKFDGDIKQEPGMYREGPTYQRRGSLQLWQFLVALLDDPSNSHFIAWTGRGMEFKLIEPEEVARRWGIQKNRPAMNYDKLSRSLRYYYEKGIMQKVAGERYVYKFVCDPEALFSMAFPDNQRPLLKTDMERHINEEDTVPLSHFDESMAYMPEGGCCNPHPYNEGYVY
# Sequence of ELF4 (Q99607 whole entry): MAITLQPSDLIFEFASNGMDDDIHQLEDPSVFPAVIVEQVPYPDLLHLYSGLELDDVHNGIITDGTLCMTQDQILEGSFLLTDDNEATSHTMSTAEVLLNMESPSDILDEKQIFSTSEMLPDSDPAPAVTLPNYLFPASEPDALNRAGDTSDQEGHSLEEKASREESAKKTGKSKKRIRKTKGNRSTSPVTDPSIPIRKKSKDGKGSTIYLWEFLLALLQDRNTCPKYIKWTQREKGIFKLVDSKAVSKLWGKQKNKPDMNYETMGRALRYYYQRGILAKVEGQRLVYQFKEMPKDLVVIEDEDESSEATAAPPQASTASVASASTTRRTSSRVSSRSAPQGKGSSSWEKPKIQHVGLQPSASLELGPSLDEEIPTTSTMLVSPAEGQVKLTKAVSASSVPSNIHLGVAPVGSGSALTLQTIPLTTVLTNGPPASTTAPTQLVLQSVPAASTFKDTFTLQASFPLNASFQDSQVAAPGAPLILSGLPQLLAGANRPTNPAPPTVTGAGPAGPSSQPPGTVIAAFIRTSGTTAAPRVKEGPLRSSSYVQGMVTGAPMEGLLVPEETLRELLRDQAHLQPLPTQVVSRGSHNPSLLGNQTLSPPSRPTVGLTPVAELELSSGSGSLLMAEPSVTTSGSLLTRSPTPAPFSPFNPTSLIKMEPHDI
# Sequence of ETV5 (P41161 whole entry): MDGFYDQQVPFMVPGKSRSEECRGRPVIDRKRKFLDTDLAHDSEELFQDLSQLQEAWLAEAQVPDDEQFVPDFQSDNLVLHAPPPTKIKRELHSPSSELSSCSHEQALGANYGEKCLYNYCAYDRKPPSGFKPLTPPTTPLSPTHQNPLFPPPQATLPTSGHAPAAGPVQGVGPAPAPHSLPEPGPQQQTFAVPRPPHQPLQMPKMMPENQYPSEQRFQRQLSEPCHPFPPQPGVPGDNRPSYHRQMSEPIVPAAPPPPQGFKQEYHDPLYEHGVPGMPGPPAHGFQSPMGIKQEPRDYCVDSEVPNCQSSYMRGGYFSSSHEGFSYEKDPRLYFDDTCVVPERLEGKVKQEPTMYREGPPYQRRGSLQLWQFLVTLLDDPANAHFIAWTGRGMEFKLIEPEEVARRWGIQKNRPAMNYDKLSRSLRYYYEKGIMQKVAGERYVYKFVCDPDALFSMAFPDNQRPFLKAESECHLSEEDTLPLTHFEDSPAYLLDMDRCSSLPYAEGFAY
# Sequence of ETV6 (P41212 whole entry): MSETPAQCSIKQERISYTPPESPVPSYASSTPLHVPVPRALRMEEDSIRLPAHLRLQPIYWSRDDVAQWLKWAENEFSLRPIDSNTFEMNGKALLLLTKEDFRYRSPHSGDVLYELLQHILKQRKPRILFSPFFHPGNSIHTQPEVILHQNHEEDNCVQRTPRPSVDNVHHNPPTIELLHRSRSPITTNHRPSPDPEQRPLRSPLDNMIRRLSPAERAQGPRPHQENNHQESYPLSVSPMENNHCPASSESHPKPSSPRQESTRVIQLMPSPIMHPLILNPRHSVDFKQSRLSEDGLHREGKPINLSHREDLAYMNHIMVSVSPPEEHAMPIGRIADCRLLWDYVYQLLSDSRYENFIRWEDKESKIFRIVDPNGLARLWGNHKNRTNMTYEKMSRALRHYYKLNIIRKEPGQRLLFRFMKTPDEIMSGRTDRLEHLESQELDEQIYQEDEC
# Sequence of CRX (O43186 whole entry): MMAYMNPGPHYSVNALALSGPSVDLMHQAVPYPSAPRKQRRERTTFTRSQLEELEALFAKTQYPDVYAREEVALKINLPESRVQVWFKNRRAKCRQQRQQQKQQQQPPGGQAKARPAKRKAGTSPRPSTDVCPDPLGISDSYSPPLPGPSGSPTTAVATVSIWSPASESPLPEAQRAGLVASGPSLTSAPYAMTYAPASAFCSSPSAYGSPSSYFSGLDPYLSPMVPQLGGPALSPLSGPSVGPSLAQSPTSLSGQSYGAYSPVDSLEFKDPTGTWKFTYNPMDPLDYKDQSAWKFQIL
sequence,measurement,setting,value
CCGTTT,binding signal,FEV,"1.48 fold enrichment (6-mer frequency, TF over GST control)"
same,binding signal,ETV5,"1.44 fold enrichment (6-mer frequency, TF over GST control)"
same,binding signal,HSF1,"1.12 fold enrichment (6-mer frequency, TF over GST control)"
same,binding signal,SPIC,"1.44 fold enrichment (6-mer frequency, TF over GST control)"
same,binding signal,ELF4,"1.36 fold enrichment (6-mer frequency, TF over GST control)"
same,binding signal,ELK4,"1.33 fold enrichment (6-mer frequency, TF over GST control)"
same,binding signal,ETV2,"1.31 fold enrichment (6-mer frequency, TF over GST control)"
same,binding signal,ELF3,"1.44 fold enrichment (6-mer frequency, TF over GST control)"
same,binding signal,CRX,"1.06 fold enrichment (6-mer frequency, TF over GST control)"
same,binding signal,ETV1,"1.38 fold enrichment (6-mer frequency, TF over GST control)"
same,binding signal,ERF,"1.33 fold enrichment (6-mer frequency, TF over GST control)"
same,binding signal,ETV3L,"1.45 fold enrichment (6-mer frequency, TF over GST control)"
same,binding signal,ETS2,"1.4 fold enrichment (6-mer frequency, TF over GST control)"
same,binding signal,SPDEF,"1.57 fold enrichment (6-mer frequency, TF over GST control)"
same,binding signal,ETV7,"1.49 fold enrichment (6-mer frequency, TF over GST control)"
same,binding signal,ELF5,"1.51 fold enrichment (6-mer frequency, TF over GST control)"
same,binding signal,ETV3,"1.52 fold enrichment (6-mer frequency, TF over GST control)"
same,binding signal,ETV6,"1.53 fold enrichment (6-mer frequency, TF over GST control)"
